In all, about 35,000 sequences were measured (“fluorescence intensity (a.u.)”: median about 10,000, highest 2% from about 52,000 on). The sample as a whole holds a higher share of the highest values than the screen did.

For this assay, the target named is T1, OsWOX13 (Oryza sativa, UniProt Q5QMM3 1-267).
T1 sequence: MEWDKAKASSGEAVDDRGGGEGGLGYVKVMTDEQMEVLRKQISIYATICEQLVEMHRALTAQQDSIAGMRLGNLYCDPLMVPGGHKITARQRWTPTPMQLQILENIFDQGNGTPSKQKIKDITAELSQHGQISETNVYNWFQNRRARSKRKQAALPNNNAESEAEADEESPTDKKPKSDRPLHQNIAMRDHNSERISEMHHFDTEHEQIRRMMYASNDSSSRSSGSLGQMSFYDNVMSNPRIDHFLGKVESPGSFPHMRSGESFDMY
The experiment in a line: protein-binding microarray (RPBM); PBS, 2% BSA, 51.3 ng/ul salmon testes DNA, 50 uM zinc acetate, 200 nM TF, 25 C, 1 h; high values mean tight binding. To be noted: protein: recombinant; tags: N-terminal polyhistidine and DsRed monomer fusion (pET32a); label: CyDye5-dUTP incorporated in the synthesized complementary strand; 3' TTTTT single-stranded linker to array surface; dsDNA, one strand shown. Summed up: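 An Axon 4000B scanner gave the binding signal as per-feature fluorescence intensity in arbitrary units. This followed washing of a custom Agilent array that had been incubated for 1 h at 25 °C with 200 nM protein in PBS, 2% BSA, salmon testes DNA and 50 µM zinc acetate. The proteins were transcription factors fused at the N-terminus to polyhistidine and DsRed, expressed in E. coli BL21-CodonPlus and purified on Ni–NTA.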
“TGCCAACTTATCCATCAATTGAGATTAATGATTTGGTCTTCGGAGTCACCTAGTGCAG”: the binding signal is 13900 fluorescence intensity (a.u.).

As to “ATTGATGAATGTTGACAAACCTGGTTTGATTTGGAGGGAACGGAGTCACCTAGTGCAG”, the binding signal was 23500 fluorescence intensity (a.u.).

Consider “ATCATAATGTGTATGCATGATTAGAGGGCGCAAATTTGTACGGAGTCACCTAGTGCAG”, for which the binding signal was 14600 fluorescence intensity (a.u.).

With “CTGAGATGCTAATTGTGTGTACACTGTTGAGCACATTTGACGGAGTCACCTAGTGCAG”, the binding signal is 3680 fluorescence intensity (a.u.).

For “GAAATAATTAATCAATTAACGCTGATGTGTGAGCTGCGTACGGAGTCACCTAGTGCAG”, the binding signal is 53800 fluorescence intensity (a.u.).

Regarding “TGGGAGATTGTATTAAACAGAGGAGAACGATGGCGAAAGGCGGAGTCACCTAGTGCAG”, the binding signal is 6630 fluorescence intensity (a.u.).

For the sequence “CCTAATTAATCCATAGCACATGTTTACTGTAGCGTCACATCGGAGTCACCTAGTGCAG”, the binding signal was 12400 fluorescence intensity (a.u.).

Consider “ACTTAATTAACTTGGTTCTTCCTTTAATTTCTAGCTATATCGGAGTCACCTAGTGCAG”, for which the binding signal is 50100 fluorescence intensity (a.u.).

As to “GTTGATTTGTGTTTTGACTTTTGAAAAGACTACTGTTACTCGGAGTCACCTAGTGCAG”, the binding signal was 27500 fluorescence intensity (a.u.).

“CATTGATTGACATTGTTGAGGCAGTACTGTTACAGTTGAGCGGAGTCACCTAGTGCAG”: the binding signal is 59400 fluorescence intensity (a.u.).

On to “CCAAATGGGACAAAAGATTGAAAAGAAAACTGACAGCCGCCGGAGTCACCTAGTGCAG”, for which the binding signal was 13900 fluorescence intensity (a.u.).

On to “TGTTAATTTGAAATTTGGAAGATGTAATTAACTGTTGCCACGGAGTCACCTAGTGCAG”, for which the binding signal was 46900 fluorescence intensity (a.u.).

Take “TTGACTATTAAATTGGCTATAGATAAATTGGAGCTAGTAGCGGAGTCACCTAGTGCAG”: the binding signal is 23600 fluorescence intensity (a.u.).

Regarding “ATTAAATAATTTCTTTGATAAAATTGTTTTGCAGGCATATCGGAGTCACCTAGTGCAG”, the binding signal is 22300 fluorescence intensity (a.u.).

As to “GATAACTGGTGTGGAGGCTGCGGCGTGGGTGGTAAAGCACCGGAGTCACCTAGTGCAG”, the binding signal was 3220 fluorescence intensity (a.u.).

Take “CCCACAATTAATTGGGCCTAATGGATCGGTGCCCTTGTGGCGGAGTCACCTAGTGCAG”: the binding signal is 53600 fluorescence intensity (a.u.).

For “TTCGGTTTTATTTTAATTGACATTTTGGACAATGATACGGCGGAGTCACCTAGTGCAG”, the binding signal is 27900 fluorescence intensity (a.u.).

Regarding “AATTAAATAAATTATAATTTATTTTATTGAGATTTGATTTCGGAGTCACCTAGTGCAG”, the binding signal was 41300 fluorescence intensity (a.u.).

Turning to “CAAAATTTGAAGTTTGATTGAAATTGGTACGATGTGATGGCGGAGTCACCTAGTGCAG”, the binding signal was 62400 fluorescence intensity (a.u.).

For “AATGCTAATGACAGATTAATTAGGCTTAATAAATTTGTCTCGGAGTCACCTAGTGCAG”, the binding signal was 29500 fluorescence intensity (a.u.).

Take “TTAAAATTGATTTTAGGGGATTTTCATCTGAGCTTATGTTCGGAGTCACCTAGTGCAG”: the binding signal is 55800 fluorescence intensity (a.u.).

Regarding “ATATTTAATTTGATACTACCTATAAACCGCACAAGCTGCACGGAGTCACCTAGTGCAG”, the binding signal was 16800 fluorescence intensity (a.u.).

Turning to “ATTCGTAACCACTTAATTACCCATTTATCCCCTTCTGATTCGGAGTCACCTAGTGCAG”, the binding signal was 10600 fluorescence intensity (a.u.).

“ATCCGATTAATTAATTTGATTTAATGTAATGTAATTAGGGCGGAGTCACCTAGTGCAG”: the binding signal is 64600 fluorescence intensity (a.u.).

Regarding “TTAAATTGACTATAGTTGATTTGTAGCCTACAATTGGCAGCGGAGTCACCTAGTGCAG”, the binding signal was 64600 fluorescence intensity (a.u.).

As for “AAACAGTTTTCCCCAAAATTGATTGTAAATATACATATACCGGAGTCACCTAGTGCAG”, the binding signal is 14900 fluorescence intensity (a.u.).

As for “AGTGGCTGCCGAATTAATTGGATCGCGTGCTGCGTGCGTGCGGAGTCACCTAGTGCAG”, the binding signal was 5740 fluorescence intensity (a.u.).

Turning to “ATAATTAGTACCTTATAATAAGTAGCACAATCTTCGTGTTCGGAGTCACCTAGTGCAG”, the binding signal was 7900 fluorescence intensity (a.u.).

On to “GGCTAATTTGGCGAGGTAATACGGTAGTATAGCACGGTTACGGAGTCACCTAGTGCAG”, for which the binding signal is 10500 fluorescence intensity (a.u.).

As for “TTATTTGTTTTGTTTGTGATTTGCTTTATTATCAAAAGTACGGAGTCACCTAGTGCAG”, the binding signal was 4600 fluorescence intensity (a.u.).

Take “GTATATTTAATAATAAATCAACTCGCAATGAGACAAAATGCGGAGTCACCTAGTGCAG”: the binding signal is 4570 fluorescence intensity (a.u.).

For the sequence “TAAGCCTAATTAGTCTATGATTAGCCATAAGTGCTACAGTCGGAGTCACCTAGTGCAG”, the binding signal was 37800 fluorescence intensity (a.u.).

As to “GTAGATATTGATGATTTATATAACTTTGTTGTTGATGACTCGGAGTCACCTAGTGCAG”, the binding signal was 14500 fluorescence intensity (a.u.).

On to “TTCAATTGATATAGACACAGATCTATGTGATTCACTGACACGGAGTCACCTAGTGCAG”, for which the binding signal is 21700 fluorescence intensity (a.u.).

As for “TGTTAGATGATAAAACATGATTAATATTTTATGCGTGACTCGGAGTCACCTAGTGCAG”, the binding signal is 8120 fluorescence intensity (a.u.).

Consider “GAGCTCAGCTTGCAGGGAGCTTGGGTGTGTGATCATACACCGGAGTCACCTAGTGCAG”, for which the binding signal is 63900 fluorescence intensity (a.u.).

On to “GTGCTGTGATTGGCCGCGCGGGATTTCCTGGGCGGGCGGGCGGAGTCACCTAGTGCAG”, for which the binding signal is 22600 fluorescence intensity (a.u.).

“CGTGATTAGAATCCATCTCCGACCGACCGCACATACAAAGCGGAGTCACCTAGTGCAG”: the binding signal is 43300 fluorescence intensity (a.u.).

Consider “TTTACAAACACGCAAATTAAAATTTTATTTATACAATTAACGGAGTCACCTAGTGCAG”, for which the binding signal was 4180 fluorescence intensity (a.u.).

Take “TTAATTAGACTGACATGTGGGGTCCGCGTGGGTCCCACCACGGAGTCACCTAGTGCAG”: the binding signal is 20200 fluorescence intensity (a.u.).

Regarding “AGGATCAAAATTGCATGATTTTGTATAGTTTAGGGATGAACGGAGTCACCTAGTGCAG”, the binding signal is 3210 fluorescence intensity (a.u.).

With “TTTATACGAAAATCAATAATTATAGCAGATATCCACAAGGCGGAGTCACCTAGTGCAG”, the binding signal was 5700 fluorescence intensity (a.u.).

For the origin of these results see PMC7819943, “Rice protein-binding microarrays: a tool to detect cis-acting elements near promoter regions in rice”.
